# In PubChem BioAssay (NCI):
# Values joined by “and” are separate entries in the source; they are usually repeats but may differ in a detail not shown here. Identical values can stand only once. The panel holds about 83,000 compounds, 20% with a hit somewhere; the sample as a whole holds those more often.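 Values shown are percent growth following 48 h exposure of cells in 96-well plates to a single concentration of compound; below 10 was considered active.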 Active and inactive are the calls of the source.
# Tested on: MDA-MB-468 breast
# Test: NCI-60 one-dose screen, 48 h (100 = growth as untreated, 0 = no growth, -100 = all killed)
# Conditions: 10 µM unless noted
row,Compound,growth
1,NC(CCCC(N)C(=O)c1ccccc1)C(=O)O (stereo not given),113% (inactive)
2,COc1ccc(-c2c3c(N)c4c(nc3nc3c2c(C)nn3-c2ccccc2)CCCCC4)cc1,76% (inactive)
3,Nc1ccc(Cl)c([N+](=O)[O-])c1,98.5% (inactive)
4,COc1ccc2[nH]c(O)c(/C=c3/cc4c(c(-c5ccc(F)cc5)n3)=Nc3ccccc3-4)c2c1,67.4% (inactive)
5,O=C(Cc1ccccc1)C(F)(F)F,111% (inactive)
6,Cc1ccc2c(n1)C(=O)C(Cl)=C(Nc1ccc(C#N)cc1)C2=O,51.4% (inactive)
7,CCOc1c(B(O)O)cccc1-c1nc2ccc3[nH]ncc3c2c2c1CCCC2,51.1% (inactive)
8,CCCCCCCCCCCCNC(=O)[C@H]1CSC(c2cc(Br)cs2)N1 (stereo not given in full),-48.7% (active)
9,N/N=C(\C(=N\N)c1ccccc1)c1ccccc1,94% (inactive)
10,Cc1ccc(Cn2c(-c3cccs3)nc3ccccc32)cc1,67.5% (inactive)
11,C=CCn1c(=O)c2cnc(Nc3ccc(N4CCN(C)CC4)cc3)nc2n1-c1cccc(C(C)(C)O)n1,-0.604% (active)
12,CCOc1cc(C2C(Cl)C(=O)N2n2cnnc2)ccc1O (stereo not given),111% (inactive)
13,Cn1c2ccccc2c2ccccc21,101% (inactive)
14,CN(c1ncccc1CNc1nc(Nc2ccc3c(c2)CC(=O)N3)ncc1C(F)(F)F)S(C)(=O)=O,-44.5% (active)
15,O=C(/C=C/c1ccccn1)c1ccc(OCc2nnc(-c3ccc(Cl)cc3)o2)cc1,-37.7% (active)
16,COc1cc(-c2nc(N=Nc3c(O)[nH]c4ccc(Br)cc34)[nH]c(=O)c2C#N)cc(OC)c1OC,103% (inactive)
17,Nc1cccc(Cl)c1N,-21.1% (active)
18,COc1cc(-c2nnc(-c3c(-c4ccc(F)cc4)nc4ccccn34)o2)cc(OC)c1OC,99.4% (inactive)
19,NC(=O)C(=Cc1ccc(Cl)cc1)C(N)=O,3.1% (active)
20,CC1(C)C(=O)/C(=C\c2cccnc2)C[C@]2(C)[C@H]3CC[C@@H]4[C@@H](C(=O)/C=C/c5ccncc5)CC[C@@]4(C)[C@]3(C)CC[C@@H]12,-5.14% (active)

row,Compound,growth
1,Oc1c(C(Nc2ccccc2Br)c2ccccc2)ccc2cccnc12 (stereo not given),-4% (active)
2,Oc1ccc(CSc2nnc(-c3ccc(Cl)cc3)o2)c2cccnc12,26.3% (inactive)
3,CSc1nc(N)nc2c1ncn2C,108% (inactive)
4,CCOC(=O)c1cc(C(=O)c2ccc(OC)c(OC)c2)n2c1ccc1ccc3cccnc3c12,38.5% (inactive)
5,Clc1ccc(-c2noc(/C=C\c3ccccc3)n2)cc1,97.7% (inactive)
6,CCCC(=O)CC(=O)c1ccccc1,97.5% (inactive)
7,Cc1oc2nc[nH]c(=O)c2c1C(=O)/C=C/c1ccc(Cl)cc1,10.6% (inactive)
8,Cc1cccc(C[C@H](NC(=O)Nc2ccc(C)cc2F)C(=O)N[C@@H]2C(=O)N3C[C@H](O)C[C@H]3C(=O)N3CCN(C)C[C@H]3C(=O)N[C@@H](C)C(=O)N3C[C@H](C)C[C@H]3C(=O)O[C@H]2C)c1,6.46% (active)
9,COc1cc(C2CC(c3ccc(Cl)cc3)=NN2C=O)ccc1OS(=O)(=O)c1ccc(C)cc1 (stereo not given),60.6% (inactive)
10,COc1ccc(C2=NN(/C=C3\SC(=O)NC3=Nc3ccc(F)cc3)C(c3ccc(F)cc3)C2)cc1 (stereo not given),101% (inactive)
11,COc1ccc(-c2nn(-c3cccc(Cl)c3)cc2/C=C2\C(=N)N(c3ccccc3)N=C2N)cc1,57.6% (inactive)
12,CCOc1ccc2nc3cc(N)ccc3c(N)c2c1,-84.6% (active) and -33.5% (active)
13,CC1(C)CC[C@]2(C(=O)N3CCOCC3)CC[C@]3(C)C(=CC[C@@H]4[C@@]5(C)CC[C@H](OC(=O)c6cccnc6)C(C)(C)[C@@H]5CC[C@]43C)[C@@H]2C1,45.6% (inactive)
14,COc1ccccc1CNCCCN1C(=O)c2ccc3c4c(ccc(c24)C1=O)C(=O)N(CCCNCCNCCCN)C3=O,-56.2% (active)
15,COc1ccc(/C=C\c2cc(OC)c(OC)c(OC)c2)cc1OCC(=O)Nc1nc2ccccc2s1,9.63% (active)
16,C=C1C(=O)O[C@H]2[C@H]1CC/C(COC(=O)c1cc3ccccc3s1)=C\CC[C@@]1(C)O[C@@H]21,-48.4% (active)
17,[2H]c1nc(Nc2ncc3cc(C(=O)N(C)C)n(C4CCCC4)c3n2)c([2H])c([2H])c1N1C([2H])([2H])C([2H])([2H])NC([2H])([2H])C1([2H])[2H],89% (inactive)
18,CC(C)c1ccc(NC(=O)Cc2ccc(Nc3ncnc4cc(-c5cnn(CCN(C)C)c5)ccc34)cc2)cc1,-86.9% [30 µM] (active)
19,O=c1cc(CP(=O)(O)O)c2cc(O)c(-c3ccccc3)cc2o1,99.1% (inactive)
20,O=C1c2ccccc2C(=O)c2cc(Cn3c[n+](Cc4ccc5ccccc5c4)c4ccccc43)ccc21,-27.6% (active)
